Hits are enriched below; roughly 4.1% of the tested compounds scored in any of these assays.
DAX1 inh-1: blocks DAX1 repression of SF-1 activated StAR promoter; HEK293T StAR-luciferase reporter, SF-1/DAX-1 repression relief; inhibition, % at 6.8 µM; 370,000 compounds, 1.1% hits; AID 652010;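 active = inhibition above the mean over all tested compounds plus 3 SD, cut at about 3.6% in these data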;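 note: 0% = DAX-1 cells with DMSO and 100% = cells lacking DAX-1 with DMSO; higher inhibition means more luminescence from relief of DAX-1 repression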
DAX1 inh-2: inhibitors of human orphan nuclear receptor DAX1 (NR0B1). inhibition, % at 6.75 µM. P51843. HEK293 Gal4-DAX1 luciferase reporter, luminescence. 340,000 compounds, 0.99% hits;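 active = inhibition above the mean over all tested compounds plus 3 SD, cut at about 4.2% in these data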;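 note: 0% = DAX1-transfected cells with DMSO and 100% = empty-vector control cells with DMSO; inhibition shows as a rise in luminescence from relieved DAX1 repression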
Target sequence (P51843 207-470 limits assumed): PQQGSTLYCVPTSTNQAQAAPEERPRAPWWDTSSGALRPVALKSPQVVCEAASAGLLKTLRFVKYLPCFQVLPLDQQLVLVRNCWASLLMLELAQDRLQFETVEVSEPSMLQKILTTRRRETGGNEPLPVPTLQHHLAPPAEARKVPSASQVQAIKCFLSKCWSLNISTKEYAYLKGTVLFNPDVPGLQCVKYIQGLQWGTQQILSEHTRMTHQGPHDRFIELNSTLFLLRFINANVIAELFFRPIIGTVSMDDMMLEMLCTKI
ssDAF12 agonist: activators of S. stercoralis DAF-12 nuclear receptor. activation, % at 6.8 µM. HEK293 ssDAF-12/GRIP1 lit1-tk-luc reporter, luminescence; % of 3 µM dafachronic acid response. 370,000 compounds, 1% hits;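 active = activation above the mean over all tested compounds plus 3 SD, cut at about 0.9% in these data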;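 note: 0% = DMSO-only wells and 100% = 3 µM delta7-dafachronic acid wells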
hgDAF-12 ag: activates the H. glycines DAF-12 receptor ligand-binding domain | AID 687014 | activation, % at 6.8 µM | HEK293 GAL4-hgDAF12 UAS-luciferase reporter, agonist luminescence; normalized to butyrate control | 370,000 compounds, 1.8% hits;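 active = activation above a cutoff set at the mean of all screened compounds plus 3 SD, cut at about 10% in these data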;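 note: 0% = DMSO wells and 100% = sodium butyrate wells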
hcDAF12 agonist: activators of H. contortus DAF-12 nuclear receptor | 370,000 compounds, 1.4% hits | HEK293 hcDAF-12 lit1-tk-luc reporter, luminescence; 0% DMSO, 100% Δ7-dafachronic acid | AID 652067 | activation, % at 6.8 µM;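 active = activation above the mean of all tested compounds plus 3 SD, cut at about 5.5% in these data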;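 note: 100% = response to 3 µM Δ7-dafachronic acid high control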
Active calls of the source: *; · = no result shown.

SMILES	DAX1 inh-1	DAX1 inh-2	ssDAF12 agonist	hgDAF-12 ag	hcDAF12 agonist
O=C(CSCc1ccc(C(=O)O)cc1)Nc1ccccc1	0	5.1*	-1	-1	-1
C/C(=N/O)c1no[n+]([O-])c1/C(C)=N\O	0	7.2*	-1	0	-1
NNC(=O)c1nc2ccccc2s1	3	1	0	5	2
O=C(Nc1nc(-c2ccccc2)c(-c2ccccc2)s1)c1ccc(S(=O)(=O)N2CCCCC2)cc1	0	-1	-1	1	-1
CCOc1ccc(-c2noc(COC)n2)cc1OC	1	0	4.0*	2	0
Cc1ccc(C(=O)NCc2ccc3c(c2)CCO3)cc1C	1	2	-2	4	-2
CCCCN(C)C(=O)Cn1nc(Cc2ccncc2)c2ccccc2c1=O	0	15*	-1	-1	-2
COc1ccc(CNCC#Cc2cccnc2)c(OC)c1	0	·	-2	5	-3
N#C/C(=N\Nc1ccc(F)cc1)C(=O)C1CC1	0	·	-1	0	0
Nc1nc(CSc2nc3ccccc3[nH]2)cs1	0	4.6*	0	4	4
CCOC(=O)c1sc(-c2ccc(F)cc2)cc1N	3	0	-2	9	0
COC(=O)c1ccc2nc(C3CCCCC3)c(Cc3ccccc3)n2c1	1	·	0	3	5.9*
COC(=O)C1=C(C)N(Cc2ccc(C(F)(F)F)cc2)C(=NCc2ccccc2C(F)(F)F)NC1c1ccc(Cl)cc1 (configuration not stated)	1	·	-1	-1	-1
COC(=O)C1(Cc2ccc(O)cc2)OC(=O)C(O)=C1c1ccc(O)cc1 (configuration not stated)	1	7.4*	-1	0	0
O=C(Nc1ccccc1F)c1ccc2nc(N3C(=O)CCC3=O)sc2c1	2	7.1*	-1	3	1
O=C(COC(=O)c1c[nH]c(=O)[nH]c1=O)Nc1ccccc1F	0	0	-1	-2	0
Cc1ccc(/C=N/NC(=O)Nc2ccccc2)o1	2	2	0	11*	4
CC(C)Oc1ccc(CCNC(=O)CC2C(=O)NCCN2C)cc1 (configuration not stated)	2	4.4*	-1	-1	-1
O=C(Nc1ccc(C(=O)O)cc1)/C(=C\c1ccc([N+](=O)[O-])cc1)NC(=O)c1ccco1	0	4.3*	-1	-2	0
COc1ccccc1C(=O)NNC(=S)NC(=O)c1sc2ccccc2c1Cl	1	0	1	4	6.1*
Cc1c(C(=O)NNC(=O)c2ccccc2O)oc2ccccc12	2	-1	1	7	5.8*
Cc1cc(Nc2ccc([N+](=O)[O-])cc2)nc2ccccc12	-1	-1	-2	1	-3
Cc1ccc(COn2c(-c3ccc(Cl)cc3)nc3ccc([N+](=O)[O-])cc32)cc1	3	4.7*	1.1*	10	2
C(=NOCCc1ccccc1)c1ccccn1	2	2	0	7	0
Cc1ccsc1/C=N/Nc1ccc(C(=O)O)cc1	1	-5	0	2	6.4*
SMILES	DAX1 inh-1	DAX1 inh-2	ssDAF12 agonist	hgDAF-12 ag	hcDAF12 agonist
COC(=O)Cc1c(OC)ccn(CCc2c[nH]c3ccccc23)c1=O	4.0*	1	0	10	5
Cc1cc(C)cc(NC(=O)c2cc(Cl)sc2Cl)c1	0	-1	-1	2	-2
COCC1CCCN(C(=O)c2cc(COc3ccc(C(C)=O)cc3)on2)C1 (configuration not stated)	4.2*	1	-1	10	5.7*
CC(=O)NCc1ccc(OCCCN2CCC(C(O)(c3ccccc3)c3ccccc3)CC2)cc1	2	·	-1	0	-1
CCOC(=O)C1CCN(C(=O)/C=C/c2ccccc2)CC1	0	-1	-1	12*	1
Cc1cc(OCc2cc(C(=O)N(C)C3CCOC3)no2)cc(C)c1Cl (configuration not stated)	1	4	0	11*	4
CC(NC1CCN(Cc2ccccc2)CC1)c1ccc(F)cc1 (configuration not stated)	-1	0	1.1*	-2	-2
C[C@@H]1CN(c2ccc(N3CCNC[C@@H]3C)cc2C#N)CCN1Cc1ccccc1	0	·	-2	2	0
C/C(=N\NC(=O)c1ccc(F)cc1)c1ccc(NC(=O)Cc2ccccc2)cc1	4.1*	1	-1	7	3
O=C(NCc1ccc(F)cc1)c1cc2c(s1)CCCC2	-1	7.0*	-1	4	-3
CCCN1CCS(=O)(=O)N(Cc2cn(Cc3ccccc3)nn2)C(C(=O)OC)C1 (configuration not stated)	0	·	-1	-3	0
O=S(=O)(c1ccc(Cl)s1)N1CCC(c2cn3ccccc3n2)CC1	0	·	-1	-1	-2
Cc1cc(C)n(-c2ccc(C(=O)OCC(=O)Nc3cc(Cl)ccc3[N+](=O)[O-])cc2)n1	0	-1	1.2*	2	5
COc1cccc(CNC(=O)C2CCCN(c3ncccn3)C2)c1OC (configuration not stated)	-1	·	-2	1	3
CCOC(=O)C1(Cc2ccc(OC)cc2)CCN(C(=O)c2cc3ccccc3[nH]2)CC1	1	1	0.9*	3	3
CCCCS(=O)(=O)N1CCCc2nc(-c3ccccc3)ccc21	0	·	-1	2	-1
O=C(NCc1ccc2c(c1)CCO2)Nc1ccccc1	2	3	-1	12*	0
COc1ccccc1NC(=O)N(C)C[C@@H]1OCc2cn(nn2)CCCC(=O)N([C@@H](C)CO)C[C@H]1C	1	0	0.9*	-1	2
Cc1sc2nc3ccc(NCc4ccco4)nn3c(=O)c2c1C	0	0	-1	-1	0
CCCC1CCC2(CCCN2CCOC(=S)NCc2cccc(C)c2)CC1 (configuration not stated)	·	·	-2	4	0
COc1ccc(-c2csc(NC(=S)NC(=O)c3ccco3)n2)cc1	0	1	-1	0	0
Cc1nc(C(=O)NCC(=O)c2ccc(Cl)cc2)c(C(F)(F)F)o1	0	0	1.6*	-1	-1
O=C(Nc1ccc(N2CCOCC2)c(Cl)c1)c1ccco1	3.7*	1	0	12*	5
COc1ccc2nc3sc(C(=O)NCCN4CCc5ccccc5C4)cc3cc2c1	1	-1	0	12*	5
Cc1ccc(CNC(=O)C(OC(=O)c2cccs2)C(C)C)cc1 (configuration not stated)	0	4.6*	-1	1	-1
O=C(c1cccs1)N1CC[C@H]2[C@H](CCCN2Cc2cc(F)cc(F)c2)C1	0	·	-2	-1	-1
O=C(CC1Oc2ccccc2NC1=O)NCc1ccc(Cl)cc1 (configuration not stated)	0	4.4*	-1	1	3
